In the library only some 6.8% were active in any assay of this set; here they are far more common.
C diff HTS: blocks growth of Clostridium difficile; hit rate 0.25% among 86,000; AID 1259249; growth activity, negative = inhibition, % at 16 µg/mL (by protocol); Clostridium difficile clinical isolate growth, OD600, 24 h; stronger effect = lower value;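 active = mean growth activity at or below -80% and every replicate also at or below -80%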;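 also: 0% = DMSO wells and -100% = levofloxacin 16 µg/mL wells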
Pf Dd2 growth: blocks growth of Plasmodium falciparum Dd2 parasites; P. falciparum Dd2 growth, SYBR Green, 72 h; stronger effect = lower value; activity change, % at 10 µM; hit rate 2.3% among 94,000; AID 1159554; in the data active = activity change below about -80%
T cruzi growth: inhibitors of T. cruzi proliferation | T. cruzi beta-gal in NIH3T3, GalScreen luminescence, 90 h | inhibition, % at 8.34 µM | AID 624255 | hit rate 5.9% among 77,000;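 active = mean inhibition above about 93%, with at least 55% of replicates each passing it, limit read from the data, passing the limit was not always enough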
Active calls of the source: *.

For C[C@@H]1CN([C@@H](C)CO)C(=O)c2cc(NC(=O)Nc3ccc(C(F)(F)F)cc3)ccc2O[C@H]1CN(C)C(=O)Nc1cccc2ccccc12 the results were C diff HTS -4.9, Pf Dd2 growth -87.0* and T cruzi growth -43.2.
COCC#Cc1ccc([C@@H]2[C@@H](CO)N3CCCCN(S(=O)(=O)c4ccccc4F)C[C@H]23)cc1 was read as C diff HTS -8.1, Pf Dd2 growth -52.9 and T cruzi growth 87.2.
CS(=O)(=O)N1[C@H](C#N)[C@H](c2ccccc2-c2ccccc2)[C@H]1CO was read as C diff HTS -10.1 and Pf Dd2 growth -94.2*.
For O=C(C[C@@H]1C=C[C@H](NC(=O)c2ccccc2)[C@@H](CO)O1)Nc1ccc(-c2ccccc2)cc1 the results were C diff HTS 8.9, Pf Dd2 growth -40.9 and T cruzi growth 41.4.
Screening C[C@@H]1CN([C@@H](C)CO)C(=O)c2c(c3ccccc3n2C)-c2ccccc2CO[C@@H]1CN(C)Cc1cccc2c1OCCCO2 returned C diff HTS 17.0 and Pf Dd2 growth -84.8*.
Screening C[C@@H]1CN([C@H](C)CO)C(=O)c2ccccc2-c2ccccc2CO[C@@H]1CN(C)Cc1ccc(-c2ccccc2)cc1 returned C diff HTS 15.5 and Pf Dd2 growth -83.0*.
COc1ccc2c3c([nH]c2c1)[C@@H](CO)N(C(=O)Nc1ccc(F)cc1)CC31CCN(C(=O)Cc2ccncc2)CC1 was read as C diff HTS 7.1 and Pf Dd2 growth -76.0.
Screening CCC(=O)N1CCCCN2[C@H](CO)[C@@H](c3ccc(C#Cc4ccccc4)cc3)[C@@H]2C1 returned C diff HTS -3.8, Pf Dd2 growth 14.9 and T cruzi growth 85.6.
`COCC(=O)N(C)C[C@H]1Oc2cc(C#Cc3ccccc3)ccc2S(=O)(=O)N([C@@H](C)CO)C[C@H]1C` gave C diff HTS -4.5, Pf Dd2 growth -48.4 and T cruzi growth -12.6.
Screening COc1ccc(NC(=O)Nc2ccc3c(c2)C(=O)N([C@@H](C)CO)C[C@H](C)[C@@H](CN(C)S(=O)(=O)c2ccc(OC)cc2)OCCCC[C@@H](C)O3)cc1 returned C diff HTS 0.1, Pf Dd2 growth -57.2 and T cruzi growth 42.0.
Cc1ccc(-c2ccc([C@H]3[C@H](CO)N4CCCCN(S(=O)(=O)c5ccccc5C)C[C@@H]34)cc2)cc1 was read as C diff HTS 9.5, Pf Dd2 growth -48.4 and T cruzi growth 75.3.
COc1ccc(NC(=O)N(C)C[C@H]2OCCCC[C@H](C)Oc3ccc(NC(=O)Nc4ccc(C(F)(F)F)cc4)cc3C(=O)N([C@@H](C)CO)C[C@H]2C)cc1 was read as C diff HTS 5.9, Pf Dd2 growth -12.1 and T cruzi growth 78.3.
`C[C@@H]1CN([C@H](C)CO)C(=O)c2cc(NS(C)(=O)=O)ccc2O[C@H]1CN(C)Cc1ccncc1` gave C diff HTS 2.3, Pf Dd2 growth 0.3 and T cruzi growth 23.4.
For C[C@H](O)C#Cc1cnc2c(c1)C(=O)N([C@@H](C)CO)C[C@H](C)[C@H](CN(C)C(=O)c1ccc(F)cc1)O2 the results were C diff HTS -3.1 and Pf Dd2 growth 34.3.
For C[C@H]1CCCCO[C@H](CN(C)Cc2ccc(C(F)(F)F)cc2)[C@@H](C)CN([C@@H](C)CO)C(=O)c2cc(NC(=O)NC3CCCCC3)ccc2O1 the results were C diff HTS 4.3, Pf Dd2 growth 4.9 and T cruzi growth 64.1.
For COc1ccc(S(=O)(=O)Nc2ccc3c(c2)C(=O)N([C@H](C)CO)C[C@H](C)[C@@H](CN(C)C(=O)Nc2cccc4ccccc24)OCCCC[C@@H](C)O3)cc1 the results were Pf Dd2 growth -57.5 and T cruzi growth 39.9.
Screening C[C@H](CO)N1C[C@H](C)[C@H](CN(C)Cc2ccccc2)Oc2c(NC(=O)c3ccc(-c4nccs4)cc3)cccc2C1=O returned C diff HTS -1.5, Pf Dd2 growth -12.0 and T cruzi growth 51.8.
`CCC(=O)N1CC2(C1)[C@@H](c1ccc(-c3cccc(OC)c3)cc1)[C@@H](CO)N2C(C)=O` gave C diff HTS -4.3 and Pf Dd2 growth -89.7*.
Screening CCCC#Cc1ccc2c(c1)O[C@H](CN(C)Cc1ccccc1)[C@@H](C)CN([C@@H](C)CO)S2(=O)=O returned Pf Dd2 growth -22.1.
`CC(C)C#Cc1cnc2c(c1)C(=O)N([C@@H](C)CO)C[C@@H](C)[C@@H](CN(C)C(=O)Nc1ccccc1F)O2` gave Pf Dd2 growth -8.7 and T cruzi growth 33.7.
Screening COc1cccc(-c2ccc(C3[C@@H]4CN(C(=O)C5CC5)C[C@H]3N4)cc2)c1 (some centres undefined) returned C diff HTS -5.2 and Pf Dd2 growth -14.1.
C[C@@H]1CN([C@H](C)CO)C(=O)c2cc(NS(=O)(=O)c3ccc(F)cc3)ccc2O[C@@H]1CN(C)Cc1ccc(C(F)(F)F)cc1 was read as C diff HTS -7.9, Pf Dd2 growth 9.1 and T cruzi growth 68.9.
`C[C@H](CO)N1C[C@H](C)[C@H](CN(C)Cc2ccc(Oc3ccccc3)cc2)Oc2ccc(NS(=O)(=O)c3ccc(Cl)cc3)cc2CC1=O` gave C diff HTS 62.4, Pf Dd2 growth -86.8* and T cruzi growth 29.4.
For CCC(=O)N1CC(=O)N2[C@@H](CO)[C@H](c3ccc(C#CCc4ccccc4)cc3)[C@@H]2C1 the results were C diff HTS -15.6 and Pf Dd2 growth -84.5*.
For COc1ccc(C#Cc2ccc3c(c2)[C@H]2[C@H](CCN2C(=O)c2ccccn2)[C@@H](CO)N3)cc1 the results were C diff HTS 37.1 and Pf Dd2 growth -91.4*.
For C[C@@H]1CN([C@H](C)CO)C(=O)c2cc(NC(=O)Nc3ccccc3)ccc2O[C@@H](C)CCCCO[C@H]1CN(C)S(=O)(=O)c1ccc(Cl)cc1 the results were Pf Dd2 growth -81.3* and T cruzi growth -5.6.
For O=C(NCC[C@H]1CC[C@@H](NC(=O)C2CC2)[C@H](CO)O1)Nc1ccc(C(F)(F)F)cc1 the results were C diff HTS 19.8, Pf Dd2 growth -25.3 and T cruzi growth 8.2.
Screening CN1c2ccc(-c3cccc(F)c3)cc2[C@H]2[C@H](CCN2C(=O)Cc2cccnc2)[C@@H]1CO returned C diff HTS -3.5, Pf Dd2 growth 5.7 and T cruzi growth 54.4.
Screening Cc1noc(C)c1NC(=O)Nc1ccc2c(c1)C(=O)N([C@H](C)CO)C[C@@H](C)[C@@H](CN(C)Cc1ccc(C(=O)O)cc1)OCCCC[C@@H](C)O2 returned Pf Dd2 growth 48.2 and T cruzi growth 19.4.
`C[C@H]1CN([C@@H](C)CO)C(=O)c2cc(NC(=O)Cc3cn(C)c4ccccc34)ccc2O[C@H]1CN(C)S(=O)(=O)c1ccccc1` gave C diff HTS 4.3, Pf Dd2 growth -91.1* and T cruzi growth 79.5.
`COc1ccc2c3c(n(C)c2c1)[C@H](CO)N(C(=O)c1ccccc1)CC31CCN(C)CC1` gave C diff HTS 0.6 and Pf Dd2 growth -3.6.
C[C@H](CO)N1C[C@H](C)[C@@H](CN(C)Cc2ccc3c(c2)OCO3)Oc2c(NC(=O)CCCCCC(=O)Nc3ccccc3N)cccc2C1=O was read as C diff HTS -5.7 and Pf Dd2 growth -85.5*.
For CC(=O)N[C@H]1CC[C@@H](CCNC(=O)Nc2ccc(C(F)(F)F)cc2)O[C@H]1CO the results were C diff HTS -10.8, Pf Dd2 growth 21.1 and T cruzi growth -62.1.
Screening Cc1ccc(S(=O)(=O)N(C)C[C@@H]2Oc3ccc(NC(=O)Cc4cn(C)c5ccccc45)cc3CC(=O)N([C@@H](C)CO)C[C@H]2C)cc1 returned C diff HTS -15.0, Pf Dd2 growth -83.3* and T cruzi growth 47.7.
